From PubChem BioAssay (EPA / NIEHS)
Calls of active or inactive are those of the source. The calls were made as follows: active = hit-call score of the fitted dose curve at least 0.9, where 1 is the maximum; inactive = score below 0.9.

Experiments:
[1] = ATG_GLI_CIS: Attagene CIS-FACTORIAL HepG2 Assay for human Zinc Finger Protein GLI1 (AID 2282945); details: HepG2, Attagene cis-factorial reporter mRNA, GLI element; actives raise or lower the signal
Outline: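 HepG2 cells transiently transfected with cis-promoter multiplexed reporter units report endogenous transcription factor activity. After 24 h chemical exposure, reporter mRNA was quantified by RT-PCR, 6-FAM labelling, HpaI digestion and capillary electrophoresis, with bidirectional fitting against DMSO.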

[2] = ATG_GRE_CIS: Attagene CIS-FACTORIAL HepG2 Assay for human Glucocorticoid Response Elements (GRE) (AID 2282947); details: HepG2 GRE cis-reporter, Attagene multiplex mRNA; actives raise or lower the signal
Outline: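 HepG2 cells transiently transfected with multiple cis-promoter reporter units measure endogenous TF activity; 24 h compound exposure. Reporter mRNA quantified by RT-PCR, FAM labelling, HpaI digestion and capillary electrophoresis; bidirectional fit vs DMSO baseline.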

[3] = ATG_ISRE_CIS: Attagene CIS-FACTORIAL HepG2 Assay for human Interferon Regulatory Factor 1 (IRF1) binding to an Interferon-Stimulated Response Element (ISRE) (AID 2282948); details: HepG2 ISRE cis-reporter (Attagene), mRNA transcription readout; actives raise or lower the signal
Outline: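 Cell-based cis-reporter assay; HepG2; 24 h exposure; reporter mRNA by RT-PCR plus capillary electrophoresis fluorescence; activity in either direction scored relative to DMSO.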

[4] = ATG_M_32_CIS: Attagene CIS-FACTORIAL HepG2 Assay for M32 Transcription Factor (Internal Marker) (AID 2282949); details: HepG2 Attagene cis-factorial M32 reporter, mRNA; actives raise or lower the signal;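 also: background control marker of the multiplexed CIS panel rather than a real target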
Outline: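 Internal background marker read-out: RT-PCR/capillary electrophoresis fluorescence of reporter transcripts from transiently transfected HepG2 cells after 24 h chemical exposure. Activity fitted bidirectionally relative to DMSO negative control.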

[5] = ATG_M_06_CIS: Attagene CIS-FACTORIAL HepG2 Assay for M06 Transcription Factor (Internal Marker) (AID 2282950); details: HepG2 Attagene CIS-FACTORIAL M06 internal marker reporter; actives raise or lower the signal
Outline: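 Terse: HepG2, transient MRTU transfection (FuGene 6), 24 h dosing; total RNA, oligo(dT) RT, PCR, FAM label, HpaI cut, capillary electrophoresis; bidirectional fit vs DMSO baseline; background-control endpoint.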

[6] = target: Hypoxia-inducible factor 1-alpha (Homo sapiens) (UniProt Q16665); test: ATG_HIF1a_CIS: Attagene CIS-FACTORIAL HepG2 Assay for human Hypoxia Inducible Factor 1 (HIF1A) (AID 2282951); details: HepG2 Attagene cis-factorial HIF1a reporter transcription; actives raise or lower the signal
Outline: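 HepG2 cells transiently transfected with multiple cis-regulated reporter transcription units measure endogenous transcription factor activity. After 24 h exposure, reporter mRNA is quantified by RT-PCR with 6-FAM labelling, HpaI digestion and capillary electrophoresis. Bidirectional fitting against DMSO.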

[7] = target: Hepatocyte nuclear factor 6 (Homo sapiens) (UniProt Q9UBC0); test: ATG_HNF6_CIS: Attagene CIS-FACTORIAL HepG2 Assay for human Hepatocyte Nuclear Factor 6 (HNF6) (AID 2282952); details: HepG2 Attagene cis-factorial HNF6 reporter transcription; actives raise or lower the signal
Outline: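 HepG2 cells transiently transfected with cis-element-driven multiple reporter transcription units, dosed 24 h; reporter mRNA quantified by RT-PCR, FAM primer extension, HpaI digestion and capillary electrophoresis; bidirectional fit versus DMSO baseline.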

[8] = target: Heat shock factor protein 1 (Homo sapiens) (UniProt Q00613); test: ATG_HSE_CIS: Attagene CIS-FACTORIAL HepG2 Assay for human Heat Shock Transcription Factor 1 (HSE) (AID 2282953); details: HepG2 HSE cis-reporter, Attagene RNA transcription; actives raise or lower the signal
Outline: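 Read-out: fluorescence of reporter-specific RT-PCR fragments separated by capillary electrophoresis. HepG2 carrying transfected cis-element reporter units; 24 h dosing; activity fitted in both directions relative to DMSO baseline.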

[9] = ATG_MRE_CIS: Attagene CIS-FACTORIAL HepG2 Assay for human Metal Responsive Element (MRE) (AID 2282954); details: HepG2 MRE cis-reporter transcription, Attagene multiplex; actives raise or lower the signal
Outline: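 HepG2 cells transiently transfected with multiple cis-element reporter units measure endogenous MTF1-driven transcription. After 24 h compound exposure, reporter mRNA is quantified by RT-PCR with 6-FAM labelling, HpaI digestion and capillary electrophoresis; bidirectional fits versus DMSO.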

[10] = ATG_PBREM_CIS: Attagene CIS-FACTORIAL HepG2 Assay for human Phenobarbital-responsive Enhancer Module (PBREM) (AID 2282955); details: HepG2 PBREM cis-reporter, Attagene multiplexed transcription; actives raise or lower the signal
Outline: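 HepG2 cells transiently transfected with multiple cis-regulated reporter units measure endogenous transcription factor activity; 24 h compound exposure. Reporter mRNA quantified by RT-PCR, fluorescent labelling, HpaI digestion and capillary electrophoresis; bidirectional fit versus DMSO.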

[11] = target: Paired box protein Pax-6 (Homo sapiens) (UniProt P26367); test: ATG_Pax6_CIS: Attagene CIS-FACTORIAL HepG2 Assay for human Paired Box 6 (PAX6) (AID 2282956); details: HepG2 CIS-FACTORIAL PAX6 reporter transcription, RNA readout; actives raise or lower the signal
Outline: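 Multiplexed cis-reporter HepG2 system; 24 h treatment; reporter mRNA read by RT-PCR/CE fluorescence; bidirectional fit vs DMSO.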

[12] = ATG_PXRE_CIS: Attagene CIS-FACTORIAL HepG2 Assay for human Pregnane X Receptor Element (PXRE) (AID 2282957); details: HepG2 Attagene CIS-FACTORIAL PXRE reporter, mRNA; actives raise or lower the signal
Outline: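 HepG2 cells transiently transfected with cis-regulated multiple reporter transcription units; endogenous factor activity measured as reporter mRNA 24 h after dosing. RT-PCR, fluorescent primer extension, HpaI digestion, capillary electrophoresis; bidirectional fit versus DMSO baseline.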

[13] = ATG_RORE_CIS: Attagene CIS-FACTORIAL HepG2 Assay for human RAR-related Orphan Receptor Element (RORE) (AID 2282959); details: HepG2 Attagene cis-factorial RORE reporter, mRNA; actives raise or lower the signal
Outline: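 HepG2 cells carrying transiently transfected cis-regulated reporter units; RORE-driven reporter mRNA quantified 24 h post-dosing by RT-PCR, 6-FAM primer extension, HpaI digestion and capillary electrophoresis. Bidirectional fit versus DMSO.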

[14] = ATG_Sox_CIS: Attagene CIS-FACTORIAL HepG2 Assay for human SRY-box transcription factor (SOX) (AID 2282960); details: HepG2 Attagene cis-factorial SOX reporter, mRNA; actives raise or lower the signal
Outline: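 HepG2 cells transiently transfected with multiple cis-regulated reporter units, then dosed for 24 h. Reporter mRNA quantified by RT-PCR, fluorescent labelling, HpaI digestion and capillary electrophoresis; bidirectional fit versus DMSO.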

[15] = target: Transcription factor Sp1 (Homo sapiens) (UniProt P08047); test: ATG_Sp1_CIS: Attagene CIS-FACTORIAL HepG2 Assay for human Specificity Protein 1 (Sp1) (AID 2282961); details: HepG2 Sp1 cis-reporter transcription, actives raise or lower the signal
Outline: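 HepG2 cells transiently transfected with multiplexed cis-regulated reporter constructs, chemical exposure 24 h. Reporter mRNA quantified by RT-PCR with capillary electrophoresis; bidirectional fit relative to DMSO.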

[16] = target: Signal transducer and activator of transcription 3 (Homo sapiens) (UniProt P40763); test: ATG_STAT3_CIS: Attagene CIS-FACTORIAL HepG2 Assay for human Signal Transducer and Activator of Transcription 3 (STAT3) (AID 2282963); details: HepG2, Attagene cis-factorial STAT3 reporter transcription; actives raise or lower the signal
Outline: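 HepG2 cells transiently transfected with cis-element-driven multiple reporter transcription units; after 24 h chemical exposure, reporter mRNA measured by RT-PCR, 6-FAM primer-extension labelling, HpaI digestion and capillary electrophoresis. Bidirectional fitting versus DMSO baseline.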

[17] = ATG_TA_CIS: Attagene CIS-FACTORIAL HepG2 Assay for human TA Basal Promoter (AID 2282964); details: HepG2 Attagene CIS-factorial TA basal promoter reporter; actives raise or lower the signal
Outline: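 Transfected HepG2, 24 h compound exposure; RNA → RT-PCR → FAM primer extension → HpaI cut → CE fluorescence. Gain/loss-of-signal fitted against DMSO negative control. Background-control readout.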

[18] = ATG_PPRE_CIS: Attagene CIS-FACTORIAL HepG2 Assay for human Peroxisome Proliferator-activated Response Element (PPRE) (AID 2282958); details: HepG2 PPRE cis-element reporter, Attagene transcription factor profiling; actives raise or lower the signal
Outline: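 HepG2 cells are transiently transfected with multiplexed cis-promoter reporter units to report endogenous PPAR activity. After 24 h dosing, reporter mRNA is read by RT-PCR and capillary electrophoresis. Fitting is bidirectional against DMSO.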

[19] = ATG_SREBP_CIS: Attagene CIS-FACTORIAL HepG2 Assay for human Sterol Regulatory Element Binding (SREBP) (AID 2282962); details: HepG2 Attagene cis-factorial SREBP reporter, mRNA; actives raise or lower the signal
Outline: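 mRNA induction of transfected cis-promoter reporters in HepG2 cells, 24 h post-dose. Detection: RT-PCR with 6-FAM-labelled products, HpaI digest, capillary electrophoresis. DMSO served as negative control and baseline.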

Measured: AC50

Sequence of Hypoxia-inducible factor 1-alpha (Homo sapiens) (Q16665 whole entry, looked up): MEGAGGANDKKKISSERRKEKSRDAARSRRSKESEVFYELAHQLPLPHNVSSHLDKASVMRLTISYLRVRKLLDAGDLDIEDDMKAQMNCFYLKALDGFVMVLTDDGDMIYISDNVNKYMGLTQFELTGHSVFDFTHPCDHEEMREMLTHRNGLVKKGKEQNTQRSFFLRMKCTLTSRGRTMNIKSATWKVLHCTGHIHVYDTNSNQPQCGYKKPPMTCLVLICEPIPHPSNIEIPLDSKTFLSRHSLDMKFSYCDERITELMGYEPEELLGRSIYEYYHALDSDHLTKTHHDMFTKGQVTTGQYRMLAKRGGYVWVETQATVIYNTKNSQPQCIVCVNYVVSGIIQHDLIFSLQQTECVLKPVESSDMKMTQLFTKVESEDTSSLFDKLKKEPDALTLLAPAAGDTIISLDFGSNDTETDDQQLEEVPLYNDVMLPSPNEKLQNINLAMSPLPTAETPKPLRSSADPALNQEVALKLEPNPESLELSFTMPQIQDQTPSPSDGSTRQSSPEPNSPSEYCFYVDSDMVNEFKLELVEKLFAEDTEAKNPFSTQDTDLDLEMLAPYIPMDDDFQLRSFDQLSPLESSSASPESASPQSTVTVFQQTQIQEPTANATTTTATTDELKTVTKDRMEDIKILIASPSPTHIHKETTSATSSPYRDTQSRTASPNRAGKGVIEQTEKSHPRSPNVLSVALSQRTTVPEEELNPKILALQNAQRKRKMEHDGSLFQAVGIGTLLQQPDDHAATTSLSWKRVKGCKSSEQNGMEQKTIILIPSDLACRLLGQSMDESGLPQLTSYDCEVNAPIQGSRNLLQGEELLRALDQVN
Sequence of Hepatocyte nuclear factor 6 (Homo sapiens) (Q9UBC0 whole entry, looked up): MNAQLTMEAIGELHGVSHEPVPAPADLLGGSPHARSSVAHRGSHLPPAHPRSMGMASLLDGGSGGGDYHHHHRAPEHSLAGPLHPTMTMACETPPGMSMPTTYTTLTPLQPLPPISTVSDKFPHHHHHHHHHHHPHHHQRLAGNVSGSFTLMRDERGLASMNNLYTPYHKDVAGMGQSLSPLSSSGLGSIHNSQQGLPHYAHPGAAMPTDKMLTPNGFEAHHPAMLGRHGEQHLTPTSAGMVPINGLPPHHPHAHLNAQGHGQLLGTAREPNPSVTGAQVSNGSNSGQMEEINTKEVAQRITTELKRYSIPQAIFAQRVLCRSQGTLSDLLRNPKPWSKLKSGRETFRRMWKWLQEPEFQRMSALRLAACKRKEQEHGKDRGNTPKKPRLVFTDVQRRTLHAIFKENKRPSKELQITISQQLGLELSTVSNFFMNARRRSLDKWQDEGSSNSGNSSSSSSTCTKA
Sequence of Signal transducer and activator of transcription 3 (Homo sapiens) (P40763 whole entry, looked up): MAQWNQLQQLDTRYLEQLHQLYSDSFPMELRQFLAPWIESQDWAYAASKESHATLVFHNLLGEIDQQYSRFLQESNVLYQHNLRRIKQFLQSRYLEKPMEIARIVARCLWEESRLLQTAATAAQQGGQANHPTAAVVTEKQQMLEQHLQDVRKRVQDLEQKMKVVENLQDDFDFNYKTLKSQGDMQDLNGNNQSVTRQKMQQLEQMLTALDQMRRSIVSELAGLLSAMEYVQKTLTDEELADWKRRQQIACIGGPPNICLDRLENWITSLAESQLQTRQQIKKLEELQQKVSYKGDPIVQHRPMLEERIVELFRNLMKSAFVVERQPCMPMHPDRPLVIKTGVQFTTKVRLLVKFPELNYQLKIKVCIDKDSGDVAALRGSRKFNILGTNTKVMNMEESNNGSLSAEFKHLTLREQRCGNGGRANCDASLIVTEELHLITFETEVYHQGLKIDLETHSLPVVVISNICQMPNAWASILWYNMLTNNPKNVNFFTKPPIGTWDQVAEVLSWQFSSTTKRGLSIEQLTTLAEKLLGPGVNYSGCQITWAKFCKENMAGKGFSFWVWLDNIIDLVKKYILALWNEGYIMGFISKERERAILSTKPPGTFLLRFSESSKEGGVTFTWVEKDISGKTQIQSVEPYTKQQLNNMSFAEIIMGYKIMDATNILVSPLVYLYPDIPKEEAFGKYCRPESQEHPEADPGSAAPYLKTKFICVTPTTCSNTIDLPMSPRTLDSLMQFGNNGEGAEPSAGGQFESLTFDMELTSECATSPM
Sequence of Paired box protein Pax-6 (Homo sapiens) (P26367 whole entry, looked up): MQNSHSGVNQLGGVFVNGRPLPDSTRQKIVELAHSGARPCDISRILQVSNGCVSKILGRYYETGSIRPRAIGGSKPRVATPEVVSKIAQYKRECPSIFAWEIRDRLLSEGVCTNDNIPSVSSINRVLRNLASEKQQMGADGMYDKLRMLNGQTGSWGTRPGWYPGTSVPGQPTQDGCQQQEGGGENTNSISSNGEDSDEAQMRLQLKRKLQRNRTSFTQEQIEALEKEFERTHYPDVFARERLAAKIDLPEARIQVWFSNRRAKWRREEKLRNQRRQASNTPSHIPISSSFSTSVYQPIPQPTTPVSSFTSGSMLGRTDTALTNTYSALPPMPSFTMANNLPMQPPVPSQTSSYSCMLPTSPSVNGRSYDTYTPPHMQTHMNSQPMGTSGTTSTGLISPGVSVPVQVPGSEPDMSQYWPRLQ
Sequence of Transcription factor Sp1 (Homo sapiens) (P08047 whole entry, looked up): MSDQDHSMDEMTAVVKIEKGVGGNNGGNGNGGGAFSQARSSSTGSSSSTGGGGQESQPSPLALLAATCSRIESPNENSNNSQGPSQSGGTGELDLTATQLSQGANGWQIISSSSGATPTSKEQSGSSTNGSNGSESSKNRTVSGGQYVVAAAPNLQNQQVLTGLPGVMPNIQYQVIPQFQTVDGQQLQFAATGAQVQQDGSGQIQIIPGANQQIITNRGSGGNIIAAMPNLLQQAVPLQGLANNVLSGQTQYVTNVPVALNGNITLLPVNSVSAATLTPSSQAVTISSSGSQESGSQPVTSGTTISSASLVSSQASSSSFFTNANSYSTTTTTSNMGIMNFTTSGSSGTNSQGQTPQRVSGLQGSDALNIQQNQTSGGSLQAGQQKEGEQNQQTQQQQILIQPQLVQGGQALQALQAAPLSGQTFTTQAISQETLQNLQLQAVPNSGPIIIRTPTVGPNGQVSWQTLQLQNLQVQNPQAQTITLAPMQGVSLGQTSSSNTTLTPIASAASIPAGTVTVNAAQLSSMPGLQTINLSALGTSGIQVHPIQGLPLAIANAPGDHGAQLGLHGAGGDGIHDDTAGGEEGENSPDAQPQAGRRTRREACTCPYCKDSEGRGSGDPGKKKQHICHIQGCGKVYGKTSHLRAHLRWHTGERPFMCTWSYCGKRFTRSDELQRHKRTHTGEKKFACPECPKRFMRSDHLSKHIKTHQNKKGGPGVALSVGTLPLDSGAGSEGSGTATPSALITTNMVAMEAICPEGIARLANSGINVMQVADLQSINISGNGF
Sequence of Heat shock factor protein 1 (Homo sapiens) (Q00613 whole entry, looked up, the tested form may be a part): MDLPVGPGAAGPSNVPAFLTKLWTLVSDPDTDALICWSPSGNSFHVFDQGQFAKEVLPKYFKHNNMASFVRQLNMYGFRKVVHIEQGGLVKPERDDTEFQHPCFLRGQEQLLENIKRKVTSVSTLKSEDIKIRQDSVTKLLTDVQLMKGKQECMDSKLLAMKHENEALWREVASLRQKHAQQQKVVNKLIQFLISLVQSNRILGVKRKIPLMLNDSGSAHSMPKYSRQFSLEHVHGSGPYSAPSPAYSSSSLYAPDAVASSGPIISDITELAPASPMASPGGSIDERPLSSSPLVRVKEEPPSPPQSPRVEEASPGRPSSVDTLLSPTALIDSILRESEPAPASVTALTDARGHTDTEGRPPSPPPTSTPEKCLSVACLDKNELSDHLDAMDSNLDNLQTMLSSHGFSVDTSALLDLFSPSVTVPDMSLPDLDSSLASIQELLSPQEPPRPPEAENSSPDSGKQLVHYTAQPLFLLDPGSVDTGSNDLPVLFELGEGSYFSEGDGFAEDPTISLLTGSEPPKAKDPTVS

CC=C(C)C=CC=C(C)C
active: [12] 6.96 µM
not listed: [18] | [19]
inactive: all other assays above

CCc1cccc(C)c1N
active: [12] 47.7 µM
not listed: [10] | [19]
inactive: all other assays above

CC(C)c1cc(C(C)C)cc(C(C)C)c1
active: [1] 146 µM | [3] 176 µM | [4] 162 µM | [11] 159 µM | [12] 52.1 µM | [14] 159 µM | [19] 100 µM
not listed: [10] | [15]
inactive: all other assays above

O=C(O[C@@H]1Cc2c(O)cc(O)cc2O[C@@H]1c1cc(O)c(O)c(O)c1)c1cc(O)c(O)c(O)c1
active: [6] 26.8 µM
not listed: [13] | [18]
inactive: all other assays above

Cc1cccc(C(C)(C)C)c1O
active: [10] 16.8 µM | [12] 4.59 µM
not listed: [11] | [18] | [19]
inactive: all other assays above

C=CC(=O)OCCCCCCCCCC
active: [12] 26.4 µM
not listed: [15] | [18]
inactive: all other assays above

COCC(=O)O
not listed: [10]
inactive: all other assays above

CC(=O)OC/C=C(/C)CCC=C(C)C
not listed: [8] | [17]
inactive: all other assays above

O=C(O)CCCC(=O)O
not listed: [11] | [15]
inactive: all other assays above
